# Most compounds without a hit are left out; they make up all but 1.6% or so of the library.
# KCNQ2 enhance: potentiators of rat KCNQ2 potassium channel | B-score at 10 µM | CHO-K1 KCNQ2, FluxOR thallium flux fluorescence; active compounds read high | 310,000 tested, 0.54% active | O88943;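 active = fluorescence ratio B-score at least 3 SD of library B-scores, with initial fluorescence B-score within 3 of them, cut at about 5.3 in these data; same plate scores as AID 2156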;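 also: B-score of peak minus minimum over baseline fluorescence ratio after K+ and Tl+ stimulus; positive B-score means potentiation of KCNQ2 with more thallium influx and brighter signal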
# Target sequence (O88943 whole entry, looked up): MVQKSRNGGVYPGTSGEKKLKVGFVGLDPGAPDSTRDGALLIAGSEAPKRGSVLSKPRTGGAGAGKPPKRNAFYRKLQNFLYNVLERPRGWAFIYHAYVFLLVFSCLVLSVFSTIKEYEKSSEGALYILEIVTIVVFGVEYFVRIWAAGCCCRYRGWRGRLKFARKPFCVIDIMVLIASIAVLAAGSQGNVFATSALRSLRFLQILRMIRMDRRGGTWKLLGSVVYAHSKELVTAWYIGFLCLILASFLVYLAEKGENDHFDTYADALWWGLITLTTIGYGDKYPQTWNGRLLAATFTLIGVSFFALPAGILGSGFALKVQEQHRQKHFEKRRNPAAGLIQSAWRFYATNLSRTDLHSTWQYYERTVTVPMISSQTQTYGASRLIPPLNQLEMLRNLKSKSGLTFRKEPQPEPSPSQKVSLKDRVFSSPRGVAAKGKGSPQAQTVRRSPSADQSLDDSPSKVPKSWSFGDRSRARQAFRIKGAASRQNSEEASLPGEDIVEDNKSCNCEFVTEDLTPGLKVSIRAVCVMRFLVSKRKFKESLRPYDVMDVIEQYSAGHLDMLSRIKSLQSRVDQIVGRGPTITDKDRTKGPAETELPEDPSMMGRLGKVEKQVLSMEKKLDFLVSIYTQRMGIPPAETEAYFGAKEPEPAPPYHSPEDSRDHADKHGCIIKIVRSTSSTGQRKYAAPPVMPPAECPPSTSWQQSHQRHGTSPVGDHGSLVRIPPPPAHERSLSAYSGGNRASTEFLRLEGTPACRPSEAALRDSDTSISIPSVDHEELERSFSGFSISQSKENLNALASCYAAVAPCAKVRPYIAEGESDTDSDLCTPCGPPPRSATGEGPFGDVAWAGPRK
# KCNQ2 block: KCNQ2 (rat) channel inhibition | O88943 | CHO-K1 KCNQ2, FluxOR thallium flux, 20 min; active compounds read low | B-score at 10 µM | 310,000 tested, 1.1% active;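 active = fluorescence ratio B-score at most minus 3 library SDs, with starting brightness B-score within 2 library SDs, cut at about -5.5 in these data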
# KCNQ2 block conf: confirmation of rat KCNQ2 potassium channel inhibitors. activity change, negative = inhibition, % at 10 µM. KCNQ2-expressing cells, thallium flux, inhibition; active compounds read low. 1,000 tested, 57% active. AID 493025. shares compounds with KCNQ2 block;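 also: 0% = vehicle wells and values are ratio percent relative to vehicle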
# KCNQ1 spec: human KCNQ1 activity in KCNQ2 inhibitor specificity screen; shares compounds with KCNQ2 block; KCNQ1-expressing cells, FluxOR thallium flux fluorescence; active compounds read low; activity change, negative = inhibition, % at 10 µM; 1,000 tested, 15% active; AID 493026;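 active = activity change at least 3 SD of negative controls below their mean in both duplicate wells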;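 also: CHO cells stably transfected with KCNQ1 and depolarized by potassium stimulus; peak minus minimum fluorescence over baseline after thallium addition; 0% = vehicle negative control and -100% = blank without thallium stimulus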
# CHO parental ctr: counter-screen for KCNQ2 inhibitors: effect in parental CHO cells; activity change, % at 10 µM; thallium flux counter-screen; active compounds read low; AID 493029; shares compounds with KCNQ2 block; 1,000 tested, 14% active;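 also: 0% = vehicle negative controls with stimulus buffer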
# KCNQ2 inh confirm: rat KCNQ2 inhibition confirmed by electrophysiology | shares compounds with KCNQ2 block | calls only at 10 µM | AID 588531 | 550 tested, 49% active | KCNQ2-expressing cells, automated patch clamp current
# The depositor's hits bear a star; i = inactive; / = not tested or not shown; + = active, no number. Unless noted, no rule for the calls is given here.
SMILES,KCNQ2 enhance,KCNQ2 block,KCNQ2 block conf,KCNQ1 spec,CHO parental ctr,others
COc1ccc(-c2noc(-c3ccccc3F)n2)cc1,0.05,i,/,/,/,
N#Cc1ccc(/C=C/C(=O)c2cccnc2)cc1,-11,-11*,-29%*,i,i,KCNQ2 inh confirm=i
COc1cccc(CN=C2Nc3ccccc3CS2)c1,/,i,/,/,/,
CCCc1c(C(=O)N/N=C/c2sccc2C)nnn1-c1nonc1N,0.1,i,/,/,/,
Cc1ccn2cc(-c3ccc(O)c(O)c3)nc2c1,/,i,/,/,/,
CCCN1CC(=O)N2Cc3[nH]c4ccccc4c3C[C@H]2C1=O,/,i,/,/,/,
CCC(NC(=O)C1CCCC1)c1ccccc1 (stereo not given),/,i,/,/,/,
COC(=O)CSc1nnc(CSc2nc(C)cc(C)n2)n1Cc1ccco1,/,i,/,/,/,
CC1(c2nnc(-c3cccc(Cl)c3)o2)CC(c2cccc([N+](=O)[O-])c2)=NO1 (stereo not given),0.13,i,/,/,/,
CCCCCn1c(=S)[nH]c2ncccc2c1=O,3.1,i,/,/,/,
Cc1ccccc1C(=O)Nc1sc(C)c(C)c1C(=O)c1ccccc1,-9.6,-9.6*,-33%*,-32%*,-27%*,KCNQ2 inh confirm=i
O=C(NC1c2ccccc2-c2ccccc21)N1CCOCC1,-7,-7*,-28%*,i,i,KCNQ2 inh confirm=+
O=[N+]([O-])c1ccc(C2CCCC/C2=N/OCc2ccccc2F)c([N+](=O)[O-])c1 (stereo not given),-10,-10*,-36%*,i,i,KCNQ2 inh confirm=i
CC(C)CCNc1nc(-c2ccco2)c2c(c1C#N)CCCC2,-6.8,-6.8*,i,i,i,
O=C(Nc1cccc(C(F)(F)F)c1)c1ccc2nc(-c3ccco3)c(-c3ccco3)nc2c1,-8.5,-8.5*,-30%*,i,i,KCNQ2 inh confirm=+
COc1cc2c(cc1OC)C(c1ccc(-c3cc(Cl)ccc3Cl)o1)=NCC2,/,i,/,/,/,
CC(C)c1nc2cc(C(=O)N3CCNC(=O)C3c3ccc(F)cc3)ccc2o1 (stereo not given),0.12,i,/,/,/,
CCOC(=O)c1c(C)[nH]c(C(=O)OCC(=O)Nc2sccc2C(N)=O)c1C,0.68,i,/,/,/,
O=C1N=C(N2CCCCC2)SC1=C1CCCCC1,0.11,i,/,/,/,
Cc1cc(Oc2cnn(C(C)(C)C)c(=O)c2Cl)cc(C(C)C)c1,-11,-11*,-34%*,-30%*,-32%*,KCNQ2 inh confirm=i
COc1ccc(Cn2nnnc2C(c2cc3cccc(C)c3[nH]c2=O)N2CCOCC2)cc1 (stereo not given),/,i,/,/,/,
CCOC(=O)c1sc(=S)n(C)c1NC(=O)c1ccccc1Cl,/,i,/,/,/,
CCCCCCCOC1(c2ccccc2)OC(=O)c2ccccc21 (stereo not given),-8.5,-8.5*,-22%*,i,i,KCNQ2 inh confirm=i
COc1ccccc1-c1c(C#N)c(N)nc2c1CCc1ccccc1-2,/,i,/,/,/,
Cc1cccc(-c2noc(CN(C)S(=O)(=O)c3cc(Cl)ccc3Cl)n2)c1,-11,-11*,i,i,i,
SMILES,KCNQ2 enhance,KCNQ2 block,KCNQ2 block conf,KCNQ1 spec,CHO parental ctr,others
COc1ccc(CNC(=S)Nc2ccccc2-c2ccccc2)cc1,-7.6,-7.6*,-32%*,i,i,KCNQ2 inh confirm=+
Cc1cc(C(=O)NCc2ccccc2Cl)c2ccccc2n1,-7.2,-7.2*,-22%*,i,i,KCNQ2 inh confirm=i
COc1cc(-c2cc(C(=O)N(C)Cc3ccccc3)c3ccccc3n2)cc(OC)c1OC,-7.2,-7.2*,-28%*,i,i,KCNQ2 inh confirm=+
COC(=O)c1cn(NC(=O)Cc2ccccc2OC)c(=O)c2ccccc12,/,i,/,/,/,
CC(C)Nc1ccc(Nc2ccnc3cc4ccccc4cc23)cc1,/,i,/,/,/,
CCS(=O)(=O)c1ccc2oc(SCC(=O)Nc3ccc(OC)cc3OC)nc2c1,0.67,i,/,/,/,
CCC(C)(C)C1CCc2nc3ccccc3c(C(=O)OC(C)C(=O)Nc3c(C)n(C)n(-c4ccccc4)c3=O)c2C1 (stereo not given),/,i,/,/,/,
O=C(N/C(=C/c1ccc([N+](=O)[O-])cc1)C(=O)N1CCOCC1)c1ccco1,/,i,/,/,/,
CCCCN(C)c1nc(-c2ccco2)c2c(c1C#N)CC(C)(C)OC2,-8.2,-8.2*,i,i,i,
CCOC(=O)CNc1c(-c2ccccc2)nc2ccc(Cl)cn12,-7,-7*,-32%*,i,i,KCNQ2 inh confirm=+
CCOC(=O)C1=C(C)Nc2nc3ccccc3n2C1c1ccc(O)cc1 (stereo not given),1,i,/,/,/,
CC(=O)c1cccc(NC(=O)Nc2ccc3c(c2)N(C)C(=O)CS3)c1,-8.5,-8.5*,-44%*,-34%*,-29%*,KCNQ2 inh confirm=i
CCOCCCn1c(SCC(=O)Nc2ccc(OC)cc2)nc2ccccc2c1=O,/,i,/,/,/,
O=S(=O)(c1ccccc1Cl)N1CCC(Cc2ccccc2)CC1,/,i,/,/,/,
CCn1nnc2sc3c(c2c1=O)CCC(C)C3 (stereo not given),/,i,/,/,/,
CCc1c(C)nc2cc(-c3cc(OC)cc(OC)c3)nn2c1N1CCCC1,0.09,i,/,/,/,
COC(=O)c1cc2ccsc2n1Cc1ccccc1F,0.21,i,/,/,/,
C[C@H](NC(=O)c1ccccc1)C(=O)N1CCC2(CC1)NCCc1[nH]cnc12,/,i,/,/,/,
Clc1ccc(CSc2cc3c(nn2)-c2ccccc2CC3)cc1,-10,-10*,-38%*,-41%*,-28%*,KCNQ2 inh confirm=i
O=C(NCc1ccccc1F)c1ccc2c(c1)OCCO2,0.36,i,/,/,/,
CCn1c(=O)c(C(=O)NCc2ccc(Cl)cc2)c(O)c2ccccc21,-7.6,-7.6*,-25%*,i,i,KCNQ2 inh confirm=i
CCOC(=O)C1=C(C)N(c2ccc(OCC)cc2)C(=O)/C1=C\c1ccco1,/,i,/,/,/,
CSCCC(NC(=O)c1cccc(C)c1)C(=O)OCC(=O)Nc1c(C)nn(-c2ccccc2)c1C (stereo not given),/,i,/,/,/,
CC(C)=CCc1c(O)cc(O)c2c(=O)c(O[C@@H]3O[C@@H](C)[C@H](O)[C@@H](O)[C@H]3O)c(-c3ccc(O)cc3)oc12,-7.1,-7.1*,-40%*,-36%*,-23%*,KCNQ2 inh confirm=i
COc1cc2c(cc1OC)n(CC(=O)NC1CCCCCC1)n1c(C)cc(=O)nc21,/,i,/,/,/,
SMILES,KCNQ2 enhance,KCNQ2 block,KCNQ2 block conf,KCNQ1 spec,CHO parental ctr,others
CC1=CC(C)(C)N(C(=O)CCl)c2cc(C)ccc21,/,i,/,/,/,
CCCCn1c(C(C)NC(=O)CC)nc2ccccc21 (stereo not given),0.1,i,/,/,/,
CC1CCC(C(C)C)C(OC(=O)Cn2nnc3c(cnn3-c3ccccc3)c2=O)C1 (stereo not given),-7.3,-7.3*,-27%*,i,i,
CCN(CC(=O)NCc1ccc(F)cc1)C(=O)c1oc2ccccc2c1C,/,i,/,/,/,
CC(C)C(=O)Nc1ccc2c(c1)nc(CCN1CCN(c3ccccn3)CC1)n2C,/,i,/,/,/,
Cc1ccc2oc(C(=O)N(Cc3ccncc3)CC3CCCO3)c(C)c2c1 (stereo not given),/,i,/,/,/,

# Bioassay records as filed in PubChem.
